Eleven compounds from ChEMBL document CHEMBL3988442, “University of Dundee, Small-Polar-MMV Screening Library” (2021) can be followed below.

SMILES strings stand for the structures. For some of these results: Measured potencies and affinities stand elsewhere.

Common to all, as to design: scale not given: direction of the effect not stated beside the values
Assay [1] addresses Protein translocase subunit SecA (Escherichia coli (strain K12)) (UniProt P10408). Kind of assay: Assay to Identify E. coli SecA ATPase Inhibitors. Type of assay: functional. Conditions: 30 µM.
Assay [2] deals with T1, Ubiquitin-activating enzyme e1, putative (Leishmania donovani (strain BPK282A1)) (UniProt E9BSI1).
T1 sequence (whole entry): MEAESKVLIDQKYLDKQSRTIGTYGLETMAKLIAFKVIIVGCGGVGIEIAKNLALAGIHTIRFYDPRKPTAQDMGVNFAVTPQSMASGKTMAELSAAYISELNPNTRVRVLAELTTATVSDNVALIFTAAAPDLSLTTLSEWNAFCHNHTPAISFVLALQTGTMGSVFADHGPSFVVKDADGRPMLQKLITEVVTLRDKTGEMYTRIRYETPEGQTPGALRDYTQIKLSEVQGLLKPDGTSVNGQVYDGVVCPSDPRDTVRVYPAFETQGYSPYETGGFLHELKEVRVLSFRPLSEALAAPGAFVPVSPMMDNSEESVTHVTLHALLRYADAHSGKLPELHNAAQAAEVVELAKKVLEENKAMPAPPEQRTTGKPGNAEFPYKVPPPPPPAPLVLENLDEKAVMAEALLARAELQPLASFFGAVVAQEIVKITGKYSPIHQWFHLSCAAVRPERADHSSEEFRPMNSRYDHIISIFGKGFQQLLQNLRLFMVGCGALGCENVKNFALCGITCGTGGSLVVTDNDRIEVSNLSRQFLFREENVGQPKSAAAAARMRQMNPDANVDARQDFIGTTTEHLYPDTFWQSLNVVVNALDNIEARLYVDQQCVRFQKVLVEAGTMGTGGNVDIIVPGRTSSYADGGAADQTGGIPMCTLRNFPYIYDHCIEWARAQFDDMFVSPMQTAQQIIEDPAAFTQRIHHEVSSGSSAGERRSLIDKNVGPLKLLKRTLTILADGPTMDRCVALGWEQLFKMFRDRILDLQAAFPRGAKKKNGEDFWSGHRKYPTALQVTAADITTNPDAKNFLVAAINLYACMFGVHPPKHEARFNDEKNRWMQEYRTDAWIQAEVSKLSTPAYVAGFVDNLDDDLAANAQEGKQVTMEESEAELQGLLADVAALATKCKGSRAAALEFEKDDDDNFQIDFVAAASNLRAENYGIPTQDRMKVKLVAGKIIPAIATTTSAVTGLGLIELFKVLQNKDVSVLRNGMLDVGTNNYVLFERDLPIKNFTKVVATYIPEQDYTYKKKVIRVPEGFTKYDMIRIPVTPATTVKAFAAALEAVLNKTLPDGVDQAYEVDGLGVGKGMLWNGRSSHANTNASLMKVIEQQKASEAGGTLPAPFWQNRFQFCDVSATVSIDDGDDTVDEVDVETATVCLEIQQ
Put plainly: Leishmania donovani Ubiquitin Activating Enzyme (LdE1). It is filed as functional. The following applies: 30 µM.

Assay [3] concerns the target AMP-activated protein kinase, AMPK (Homo sapiens) (UniProt P54646+O43741+P54619+Q9UGJ0+Q9Y478+Q13131+Q9UGI9). Put plainly: AMP-dependent Kinase enzyme assay. An in vitro enzyme assay that detects ADP turnover that is directly proportional to AMPK activity. This uses naive AMPK that is activated during the assay with MK-8722. Type of assay: functional. The following applies: 30 µM.

The target in assay [4] is Sialic acid-binding Ig-like lectin 9 (Homo sapiens) (UniProt Q9Y336). Put plainly: Hs-Siglec9 ALPHAscreen SOP 20170721. The following applies: 10 µM.
The next assay has as its system Trypanosoma cruzi. Put plainly: Trypanosoma cruzi phosphomannomutase and mannose-1-phosphate guanylyltransferase assay. Type of assay: functional. The following applies: 10 µM.
Assay [5] concerns the target T2, Arginase-2, mitochondrial (Homo sapiens) (UniProt P78540).
T2 sequence (whole entry): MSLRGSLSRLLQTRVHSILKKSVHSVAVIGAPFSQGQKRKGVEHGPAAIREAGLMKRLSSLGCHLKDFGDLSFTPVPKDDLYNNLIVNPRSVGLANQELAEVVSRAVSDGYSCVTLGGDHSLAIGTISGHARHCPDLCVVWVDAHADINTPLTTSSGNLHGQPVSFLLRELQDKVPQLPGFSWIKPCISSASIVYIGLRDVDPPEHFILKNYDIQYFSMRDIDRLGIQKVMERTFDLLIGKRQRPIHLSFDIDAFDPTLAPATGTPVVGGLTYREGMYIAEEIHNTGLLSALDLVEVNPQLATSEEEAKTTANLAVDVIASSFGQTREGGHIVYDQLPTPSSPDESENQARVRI
Put plainly: in vitro enzyme assay to detect the production of urea directly proportional to the activity of Arginase II. Further: in the data most compounds retested in dose-response had high values. Type of assay: functional. The following applies: 33.3 µM.

In assay [6] the target is T3, Proteasome subunit beta (Trypanosoma cruzi) (UniProt O96673).
T3 sequence (whole entry): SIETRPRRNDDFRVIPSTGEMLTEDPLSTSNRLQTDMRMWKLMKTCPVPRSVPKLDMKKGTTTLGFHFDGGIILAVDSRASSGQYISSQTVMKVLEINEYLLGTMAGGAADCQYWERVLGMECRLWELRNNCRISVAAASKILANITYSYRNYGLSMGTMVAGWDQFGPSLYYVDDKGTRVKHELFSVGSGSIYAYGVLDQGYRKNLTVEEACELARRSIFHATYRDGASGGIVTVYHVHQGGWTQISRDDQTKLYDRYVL
Put plainly: Trypanosoma cruzi proteasome chymotrypsin-like activity (TcProtChymo) assay. Further: in the data most compounds retested in dose-response had high values. It is filed as functional. Conditions: 9.37 µM.

For a further assay, the species on record is Homo sapiens. Put plainly: To identify inhibition of the IFN signalling (Jak-Stat) pathway via expression of an eGFP reporter gene under the control of an IFN-stimulated response element (ISRE) containing MxA promoter. The following applies: 30 µM. It is filed as functional.
Assay [7] concerns the target T4, Tyrosyl-tRNA synthetase, putative (Trypanosoma cruzi (strain CL Brener)) (UniProt Q4DSP6).
T4 sequence (whole entry): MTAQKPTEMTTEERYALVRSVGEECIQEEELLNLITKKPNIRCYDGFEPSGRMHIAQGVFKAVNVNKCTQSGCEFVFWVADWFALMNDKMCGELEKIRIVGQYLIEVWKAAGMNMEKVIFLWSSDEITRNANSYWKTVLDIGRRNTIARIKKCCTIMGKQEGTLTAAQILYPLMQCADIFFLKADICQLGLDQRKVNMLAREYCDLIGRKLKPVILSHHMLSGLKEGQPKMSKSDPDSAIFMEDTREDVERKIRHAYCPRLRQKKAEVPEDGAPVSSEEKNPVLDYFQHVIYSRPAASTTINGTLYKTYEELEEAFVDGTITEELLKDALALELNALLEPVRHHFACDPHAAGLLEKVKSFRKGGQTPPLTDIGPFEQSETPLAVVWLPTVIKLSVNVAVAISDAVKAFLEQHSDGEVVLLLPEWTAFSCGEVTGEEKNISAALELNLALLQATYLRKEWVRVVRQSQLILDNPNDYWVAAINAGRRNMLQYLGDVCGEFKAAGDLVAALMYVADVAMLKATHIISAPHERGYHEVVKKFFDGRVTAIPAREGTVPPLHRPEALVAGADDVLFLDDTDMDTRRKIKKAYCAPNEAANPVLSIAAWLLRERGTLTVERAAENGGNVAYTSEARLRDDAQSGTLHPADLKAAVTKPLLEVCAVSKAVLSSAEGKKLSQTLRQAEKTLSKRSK
Kind of assay: Trypanosoma cruzi tyrosyl tRNA synthetase (TcYRS) _High Tyrosine SOP. Further: in the data most compounds retested in dose-response had high values. It is filed as functional. The following applies: 30 µM.

Assay [8] concerns the target T4, Tyrosyl-tRNA synthetase, putative (Trypanosoma cruzi (strain CL Brener)). Put plainly: Trypanosoma cruzi tyrosyl tRNA synthetase (TcYRS) SOP. Type of assay: functional. The following applies: 30 µM.
Assay [9] deals with Chromo domain-containing protein 1 (Saccharomyces cerevisiae (strain ATCC 204508 / S288c) (Baker's yeast)) (UniProt P32657). Kind of assay: ScCHD-1 Enzyme Inhibition Assay. Further: in the data most compounds retested in dose-response had high values. Type of assay: functional. The following applies: 30 µM.
Chain of Chromo domain-containing protein 1 (Saccharomyces cerevisiae (strain ATCC 204508 / S288c) (Baker's yeast)) (P32657 whole entry, the tested form may be a part): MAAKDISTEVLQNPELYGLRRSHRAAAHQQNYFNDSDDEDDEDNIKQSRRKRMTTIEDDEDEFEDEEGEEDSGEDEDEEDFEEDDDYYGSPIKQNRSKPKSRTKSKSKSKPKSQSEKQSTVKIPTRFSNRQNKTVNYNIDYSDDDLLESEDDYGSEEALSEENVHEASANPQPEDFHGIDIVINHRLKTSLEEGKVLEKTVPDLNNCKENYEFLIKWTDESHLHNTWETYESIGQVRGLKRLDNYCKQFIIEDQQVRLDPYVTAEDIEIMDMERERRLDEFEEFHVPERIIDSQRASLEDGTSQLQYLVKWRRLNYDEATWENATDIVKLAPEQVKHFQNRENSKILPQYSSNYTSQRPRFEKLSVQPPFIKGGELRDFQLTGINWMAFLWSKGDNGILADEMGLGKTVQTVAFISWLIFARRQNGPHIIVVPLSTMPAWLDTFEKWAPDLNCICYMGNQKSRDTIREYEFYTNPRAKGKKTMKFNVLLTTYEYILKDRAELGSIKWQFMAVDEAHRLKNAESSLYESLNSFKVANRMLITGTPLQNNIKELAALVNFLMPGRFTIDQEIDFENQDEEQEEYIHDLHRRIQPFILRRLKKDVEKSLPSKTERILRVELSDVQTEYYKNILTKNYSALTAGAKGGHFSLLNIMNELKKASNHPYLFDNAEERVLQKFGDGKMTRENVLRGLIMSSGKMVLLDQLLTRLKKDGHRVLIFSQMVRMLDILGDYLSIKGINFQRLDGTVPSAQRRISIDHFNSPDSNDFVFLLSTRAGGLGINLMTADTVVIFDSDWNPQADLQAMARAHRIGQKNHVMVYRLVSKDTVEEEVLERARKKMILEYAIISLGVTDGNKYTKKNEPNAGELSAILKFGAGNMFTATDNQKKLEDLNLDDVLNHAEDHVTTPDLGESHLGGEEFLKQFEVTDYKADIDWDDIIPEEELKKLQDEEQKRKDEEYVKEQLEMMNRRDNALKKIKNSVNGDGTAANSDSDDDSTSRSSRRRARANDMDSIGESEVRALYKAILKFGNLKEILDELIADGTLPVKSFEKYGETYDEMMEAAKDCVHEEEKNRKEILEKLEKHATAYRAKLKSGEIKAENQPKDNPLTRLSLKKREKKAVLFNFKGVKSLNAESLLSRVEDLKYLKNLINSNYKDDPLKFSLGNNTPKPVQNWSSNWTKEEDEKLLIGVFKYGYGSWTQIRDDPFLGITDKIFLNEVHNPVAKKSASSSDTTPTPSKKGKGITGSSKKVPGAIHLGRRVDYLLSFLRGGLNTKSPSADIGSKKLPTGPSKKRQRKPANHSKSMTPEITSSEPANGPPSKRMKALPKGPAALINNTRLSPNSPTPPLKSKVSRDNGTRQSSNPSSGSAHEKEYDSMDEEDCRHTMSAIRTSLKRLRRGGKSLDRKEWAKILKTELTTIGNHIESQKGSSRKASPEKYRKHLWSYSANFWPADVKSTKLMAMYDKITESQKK

Chain of Sialic acid-binding Ig-like lectin 9 (Homo sapiens) (Q9Y336 whole entry): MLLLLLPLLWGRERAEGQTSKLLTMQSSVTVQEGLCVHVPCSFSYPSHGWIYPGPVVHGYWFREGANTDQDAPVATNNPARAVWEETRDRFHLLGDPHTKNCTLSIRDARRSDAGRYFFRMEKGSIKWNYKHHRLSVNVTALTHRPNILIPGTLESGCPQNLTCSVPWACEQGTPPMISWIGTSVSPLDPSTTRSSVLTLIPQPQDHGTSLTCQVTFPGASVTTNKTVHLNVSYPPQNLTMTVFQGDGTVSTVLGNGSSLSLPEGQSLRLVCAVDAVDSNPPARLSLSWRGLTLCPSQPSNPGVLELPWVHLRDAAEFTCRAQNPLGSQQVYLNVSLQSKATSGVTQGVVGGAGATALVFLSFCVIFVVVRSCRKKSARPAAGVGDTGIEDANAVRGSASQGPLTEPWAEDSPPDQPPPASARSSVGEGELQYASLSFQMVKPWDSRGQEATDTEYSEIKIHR
Chain of Protein translocase subunit SecA (Escherichia coli (strain K12)) (P10408 whole entry): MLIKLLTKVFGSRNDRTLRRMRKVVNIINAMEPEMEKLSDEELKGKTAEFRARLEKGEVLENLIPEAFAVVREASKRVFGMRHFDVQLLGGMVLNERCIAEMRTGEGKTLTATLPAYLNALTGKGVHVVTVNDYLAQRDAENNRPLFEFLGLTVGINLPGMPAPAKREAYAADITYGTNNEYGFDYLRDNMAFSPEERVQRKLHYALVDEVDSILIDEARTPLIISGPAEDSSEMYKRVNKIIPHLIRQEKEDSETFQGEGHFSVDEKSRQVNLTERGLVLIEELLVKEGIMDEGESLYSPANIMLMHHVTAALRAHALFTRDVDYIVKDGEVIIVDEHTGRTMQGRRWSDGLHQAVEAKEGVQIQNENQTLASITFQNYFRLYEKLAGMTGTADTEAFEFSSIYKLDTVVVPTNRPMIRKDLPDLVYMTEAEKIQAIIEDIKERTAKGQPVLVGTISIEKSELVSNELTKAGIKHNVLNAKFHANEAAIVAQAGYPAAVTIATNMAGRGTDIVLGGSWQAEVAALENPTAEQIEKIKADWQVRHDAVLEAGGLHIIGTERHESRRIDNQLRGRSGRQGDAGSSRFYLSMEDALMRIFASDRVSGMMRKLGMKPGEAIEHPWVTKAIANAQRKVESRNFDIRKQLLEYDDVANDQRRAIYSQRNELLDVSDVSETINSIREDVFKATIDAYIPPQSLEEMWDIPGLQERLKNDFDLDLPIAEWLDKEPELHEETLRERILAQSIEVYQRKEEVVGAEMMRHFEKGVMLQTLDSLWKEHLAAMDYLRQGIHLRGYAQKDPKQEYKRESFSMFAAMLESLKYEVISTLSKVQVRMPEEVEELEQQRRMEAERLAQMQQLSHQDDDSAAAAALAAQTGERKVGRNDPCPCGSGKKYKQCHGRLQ

Take `COc1ccccc1CC(=O)N1CCC(NCc2cccnc2)CC1`: the Percent Effect in assay [1] is -3.89%; in assay [2] it was 16.2%; in assay [3] it was -2.91%; in assay [4] it was -2.63%; in the assay with Trypanosoma cruzi, -9.01%; in [5] it was -0.924%. Besides, the Percent Effect in assay [6] is 7.18%; in the assay filed under Homo sapiens it was 3.6%; in assay [7], 3.96%; in [8], 3.66%; in assay [9] it was -3.87%.
Take `Cn1cnc2c1C(COCc1ccccc1)N(Cc1ccncc1)CC2` (stereo unspecified): the Percent Effect in assay [1] is -1.94%; in assay [2], 2.67%; in [3], -0.486%; in [4], 11.9%; with Trypanosoma cruzi, -1.16%; in assay [5], -25.6%. Besides, the Percent Effect in assay [6] is 7.69%; in the assay filed under Homo sapiens, -15.2%; in assay [7] it was 3.12%; in assay [8], 10%; in [9], -6.37%.
On to `O=C(O)c1ccc(F)c(S(=O)(=O)Nc2c(F)cccc2-n2cccn2)c1`, for which the Percent Effect in assay [1] is -6.05%; in assay [2], 2.67%; in [3], -4.66%; in assay [4] it was 12.6%; in the assay on Trypanosoma cruzi, 2.04%; in assay [5], 3.12%. Moreover, the Percent Effect in [6] was 8.02%; in the assay listed under Homo sapiens it was 2.56%; in assay [7], 4.92%; in [8], 8.64%; in assay [9], -3.46%.
As for `O=S(=O)(c1cccs1)N1CCCn2cnc(CN3CCCC3)c2C1`, the Percent Effect in assay [1] was -4.49%; in [2], 10.7%; in assay [3] it was -0.197%; in assay [4], 0.986%; in the assay with Trypanosoma cruzi, -3.48%; in assay [5] it was -60.4%. The Percent Effect in assay [6] is 13.8%; in the assay filed under Homo sapiens, 7.16%; in assay [7], 4.17%; in assay [8], 12.5%; in assay [9] it was -7.45%.
For `COc1cc(CN(C)C(=O)Nc2cc(C)on2)ccc1SC`, the Percent Effect was -9.88% in [1]; 5.41% in assay [2]; -3.24% in assay [3]; 0.0571% in assay [4]; -2.73% in the assay with Trypanosoma cruzi; -24.2% in [5]. Besides, the Percent Effect was 21.6% in assay [6]; 6.33% in the assay filed under Homo sapiens; 9.9% in [7]; 1.22% in assay [8]; -2.37% in assay [9].
For the compound `CN(C)C(CNC(=O)c1cccc(-n2cnnn2)c1)c1ccccc1Cl` (stereo unspecified), the Percent Effect is -1.38% in assay [1]; 2.74% in assay [2]; 2.54% in assay [3]; -4.62% in assay [4]; -7.64% in the assay with Trypanosoma cruzi; 3.64% in [5]. Besides, the Percent Effect in assay [6] is 10.8%; in the assay listed under Homo sapiens it was 10.5%; in assay [7] it was 3.23%; in assay [8], 10%; in assay [9], -3.4%.
As for `CN(Cc1cccc(F)c1)C(=O)CN1CCCCC1Cn1cncn1` (stereo unspecified), the Percent Effect in assay [1] was -1.08%; in assay [2], -2.6%; in assay [3], -0.897%; in [4], 5.97%; in the assay on Trypanosoma cruzi, 1.08%; in assay [5] it was -4.14%. Also, the Percent Effect was 9.32% in [6]; -1.75% in the assay listed under Homo sapiens; 4.3% in assay [7]; -1.24% in [8]; -0.771% in assay [9].
For the compound `CC(C)Cc1noc(CN2CCOCC2)n1`, the Percent Effect in assay [1] was -1.04%; in assay [2], 7.89%; in assay [3], -1.16%; in assay [4], 2.11%; in the assay with Trypanosoma cruzi, 2.07%; in assay [5] it was 1.15%. The Percent Effect in assay [6] is 15.7%; in the assay filed under Homo sapiens, -19.8%; in [7] it was 5.39%; in assay [8], 12.2%; in assay [9], -7.16%.
For the compound `CCn1cnnc1C1CCN(C(=O)c2ccc3cc[nH]c3c2)CC1`, the Percent Effect in assay [1] was -5.68%; in [2], 7.89%; in [3], 11.4%; in [4], 8.5%; with Trypanosoma cruzi it was -3.21%; in assay [5] it was 3.55%. Also, the Percent Effect is 11% in assay [6]; -5.37% in the assay filed under Homo sapiens; -2.13% in assay [7]; 7.79% in assay [8]; -4.05% in assay [9].
On to `CC(=O)Nc1nc(C(=O)N2CCCC2c2ccccc2C)cs1` (stereo unspecified), for which the Percent Effect in assay [1] is -3.82%; in assay [2], 10.4%; in assay [3], 8.63%; in assay [4], 1.33%; in the assay with Trypanosoma cruzi, -8.24%; in [5], 4.27%. Besides, the Percent Effect is 3.21% in [6]; 31.4% in the assay listed under Homo sapiens; 5.83% in [7]; 9.76% in assay [8]; -5.39% in [9].
For `O=C1[C@@H]2CCN(Cc3ccoc3)C[C@@H]2OCCN1c1ccccc1`, the Percent Effect in [1] is -5.21%; in [2], 10.7%; in [3], 13%; in assay [4] it was 1.36%; in the assay with Trypanosoma cruzi, -2.95%; in assay [5], 8.16%. Also, the Percent Effect is 5.02% in assay [6]; 5.67% in the assay listed under Homo sapiens; 3.19% in assay [7]; 11.5% in assay [8]; 1.78% in assay [9].
